# Results as given in PubChem BioAssay (Tox21).
# Values without a mark were called inactive. Inconclusive results are not listed. Where a call stands in place of a potency, no number is given. Calls of active or inactive are those of the source. Calls come from the whole dose curve; as a rule, active = well fitted curve in the direction sought with a large enough effect in the repeat runs; inconclusive = weak or mixed curves; inactive = no such curve, though single readings can be large; an effect the other way counts as inactive or inconclusive.
# Experiments:
# [1] = qHTS RealTime-Glo MT Cell Viability Assay in HEK293 cells - 16 hour (AID 1224872); note: nearly all actives have a fitted effect of over 50% in size; note: potency is the fitted concentration of half-maximal effect
# Method in brief: (§1)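 Homogeneous bioluminescent viability format in HEK293 cells (600 cells/well). Following 5 h at 37 C/5% CO2, 23 nL compound was pintooled; the signal was measured repeatedly during 40 h incubation.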
# [2] = qHTS RealTime-Glo MT Cell Viability Assay in HepG2 cells - 8 hour (AID 1224873); note: nearly all actives have a fitted effect of over 55% in size
# Method in brief: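 HepG2 cells mixed with RealTime-Glo MT reagents (NanoLuc plus cell-permeant prosubstrate) were seeded at 600 cells/well, incubated 5 h at 37 C/5% CO2, then pinned with compounds in DMSO; nonlytic luminescence tracked viability during 40 h treatment.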
# [3] = qHTS RealTime-Glo MT Cell Viability Assay in HEK293 cells - 40 hour (AID 1224874); settings: RealTime-Glo luminescence; max response: hits give low values; note: nearly all actives have a fitted effect of over 50% in size; note: potency is the fitted concentration of half-maximal effect
# Method in brief: (§2)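 600 HEK293 cells per well, dispensed already mixed with RealTime-Glo MT reagents. Compound dosing came 5 h later. The same wells were read for luminescence at 0, 8, 16, 24, 32 and 40 h of exposure at 37 C.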
# [4] = A CellTox Green Cytotoxicity Assay to monitor cytotoxicity in HEK293 cells - 24 hour (AID 1224875); note: series mostly up to about 77 µM; nearly all actives have a fitted effect of over 45% in size
# Method in brief: (§3)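 Dead-cell fluorescence measured kinetically: asymmetric cyanine dye, HEK293, 600 cells/well, 5 h settle, 23 nL cpd/DMSO, 37 C, reads 0–40 h every 8 h.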
# [5] = A CellTox Green Cytotoxicity Assay to monitor cytotoxicity in HepG2 cells - 16 hour (AID 1224876); note: nearly all actives have a fitted effect of over 45% in size
# Method in brief: (§4)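 First, HepG2 cells (600/well) mixed with reagent were plated; second, after 5 h at 37 C they received compounds via pintool; third, fluorescence was measured at 0 h through 40 h at 8 h intervals.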
# [6] = qHTS RealTime-Glo MT Cell Viability Assay in HepG2 cells - 32 hour (AID 1224877); note: nearly all actives have a fitted effect of over 55% in size
# Method in brief: (§5)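 Cell number in HepG2 cultures estimated from NanoLuc luminescence generated by metabolic reduction of a prosubstrate by living cells. The homogeneous, nonlytic format allowed repeated reads at 0, 8, 16, 24, 32 and 40 h of compound exposure.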
# [7] = A CellTox Green Cytotoxicity Assay to monitor cytotoxicity in HepG2 cells - 24 hour (AID 1224878); note: nearly all actives have a fitted effect of over 45% in size
# Method in brief: as §4
# [8] = qHTS RealTime-Glo MT Cell Viability Assay in HEK293 cells - 0 hour (AID 1224880); note: top concentration of the series differs between compounds; nearly all actives have a fitted effect of over 45% in size
# Method in brief: as §2
# [9] = A CellTox Green Cytotoxicity Assay to monitor cytotoxicity in HEK293 cells - 32 hour (AID 1224881); note: nearly all actives have a fitted effect of over 40% in size
# Method in brief: as §3
# [10] = A CellTox Green Cytotoxicity Assay to monitor cytotoxicity in HepG2 cells - 0 hour (AID 1224882); note: nearly all actives have a fitted effect of over 35% in size
# Method in brief: as §4
# [11] = A CellTox Green Cytotoxicity Assay to monitor cytotoxicity in HepG2 cells - 32 hour (AID 1224883); note: nearly all actives have a fitted effect of over 50% in size
# Method in brief: as §4
# [12] = A CellTox Green Cytotoxicity Assay to monitor cytotoxicity in HEK293 cells - 8 hour (AID 1224884); note: nearly all actives have a fitted effect of over 35% in size
# Method in brief: as §3
# [13] = qHTS RealTime-Glo MT Cell Viability Assay in HepG2 cells - 16 hour (AID 1224885); note: nearly all actives have a fitted effect of over 50% in size
# Method in brief: as §5
# [14] = qHTS RealTime-Glo MT Cell Viability Assay in HEK293 cells - 24 hour (AID 1224886)
# Method in brief: as §1
# [15] = qHTS RealTime-Glo MT Cell Viability Assay in HEK293 cells - 8 hour (AID 1224887); note: nearly all actives have a fitted effect of over 50% in size; note: potency is the fitted concentration of half-maximal effect
# Method in brief: as §2
# [16] = A CellTox Green Cytotoxicity Assay to monitor cytotoxicity in HEK293 cells - 16 hour (AID 1224888); note: nearly all actives have a fitted effect of over 35% in size
# Method in brief: as §3
# [17] = qHTS RealTime-Glo MT Cell Viability Assay in HepG2 cells - 0 hour (AID 1224889); note: nearly all actives have a fitted effect of over 50% in size
# Method in brief: as §5
# [18] = A CellTox Green Cytotoxicity Assay to monitor cytotoxicity in HepG2 cells - 8 hour (AID 1224890); note: nearly all actives have a fitted effect of over 45% in size
# Method in brief: as §4
# [19] = qHTS assay to identify small molecule antagonists of the estrogen receptor alpha (ER-alpha) signaling pathway using the BG1 cell line in the presence of 0.1 nM 17-beta-estradiol - cell viability counter screen (AID 1259241); note: nearly all actives have a fitted effect of over 40% in size
# Method in brief: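 Live-cell protease activity (CellTiter-Fluor fluorescence, 30 min) was read in the same wells after VM7Luc4E2 cells had been exposed to compounds with 0.1 nM 17beta-estradiol for 22 hr at 37C.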
# [20] = A CellTox Green Cytotoxicity Assay to monitor cytotoxicity in HepG2 cells - 40 hour (AID 1224879); note: nearly all actives have a fitted effect of over 40% in size
# Method in brief: as §4
smiles,measurement,setting,value
C/C=C(\C)C(=O)OCCC(C)CCC=C(C)C (stereo unspecified),Potency,[1],inactive
same,Potency,[2],inactive
same,max response,[3],5.27%
same,Potency,[4],inactive
same,Potency,[5],inactive
same,Potency,[6],inactive
same,Potency,[7],inactive
same,Potency,[8],inactive
same,Potency,[9],inactive
same,Potency,[10],inactive
same,Potency,[11],inactive
same,Potency,[12],inactive
same,Potency,[13],inactive
same,Potency,[14],inactive
same,Potency,[15],inactive
same,Potency,[16],inactive
same,Potency,[17],inactive
same,Potency,[18],inactive
same,Potency,[19],inactive
CN1CCCN=C1/C=C/c1cccs1,Potency,[1],inactive
same,Potency,[2],inactive
same,max response,[3],5.88%
same,Potency,[4],inactive
same,Potency,[5],inactive
same,Potency,[6],inactive
same,Potency,[7],inactive
same,Potency,[20],inactive
same,Potency,[8],inactive
same,Potency,[10],inactive
same,Potency,[11],inactive
same,Potency,[12],inactive
same,Potency,[13],inactive
same,Potency,[14],inactive
same,Potency,[15],inactive
same,Potency,[16],inactive
same,Potency,[17],inactive
same,Potency,[18],inactive
same,Potency,[19],inactive
Nc1ccc(C(=O)OCCCOC(=O)c2ccc(N)cc2)cc1,Potency,[1],49 µM (active)
same,Potency,[2],inactive
same,Potency,[3],38.9 µM (active)
same,Potency,[4],inactive
same,Potency,[5],inactive
same,Potency,[6],inactive
same,Potency,[7],inactive
same,Potency,[20],inactive
same,Potency,[8],inactive
same,Potency,[10],inactive
same,Potency,[11],inactive
same,Potency,[12],inactive
same,Potency,[13],inactive
same,Potency,[15],43.6 µM (active)
same,Potency,[16],inactive
same,Potency,[17],inactive
same,Potency,[18],inactive
same,Potency,[19],inactive
